We go through one compound from the supplement of paper PMC11732987, “Enantioselective OTUD7B fragment discovery through chemoproteomics screening and high-throughput optimisation” (Communications Chemistry, 2025).

A number with no mark means an inactive call.

What all share (assay): log2 ratio of Biotin-Ahx-Ub-VS probe labelling (fragment/DMSO); higher = less target engagement (more negative = stronger competition), active = hit call of the paper (q ≤ 0.05, log2 ratio ≤ -1)
Settings in all cases: compound concentration: 200 uM; treatment time: 3 h

One test concerns the target T1, OTUD6B (UniProt Q8N6M0).
T1 sequence (whole entry): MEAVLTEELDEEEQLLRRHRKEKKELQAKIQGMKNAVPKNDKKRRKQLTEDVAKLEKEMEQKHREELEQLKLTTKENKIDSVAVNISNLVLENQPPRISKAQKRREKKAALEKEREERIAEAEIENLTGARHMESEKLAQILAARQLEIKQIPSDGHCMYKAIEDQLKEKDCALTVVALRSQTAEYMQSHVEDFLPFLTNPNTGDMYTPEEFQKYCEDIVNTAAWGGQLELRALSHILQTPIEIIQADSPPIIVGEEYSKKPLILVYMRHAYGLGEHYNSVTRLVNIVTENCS
An outline of the steps: (§1)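 Using Biotin-Ahx-Ub-VS at 0.5 µM final for 1 h, DUBs were labelled in HEK293T lysate (495 µg per sample) that had first been treated in triplicate with fragment at 200 µM or vehicle for 3 h. NeutrAvidin enrichment, LysC and trypsin digestion and diaPASEF LC-MS/MS followed. Spectronaut label-free quantities were global-median-normalised. Values are average log2 fragment/vehicle ratios by unpaired t-test, using proteins with ≥2 unique peptides.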

The target in another test is T2, OTUD7B (UniProt Q6GQQ9).
T2 sequence (whole entry): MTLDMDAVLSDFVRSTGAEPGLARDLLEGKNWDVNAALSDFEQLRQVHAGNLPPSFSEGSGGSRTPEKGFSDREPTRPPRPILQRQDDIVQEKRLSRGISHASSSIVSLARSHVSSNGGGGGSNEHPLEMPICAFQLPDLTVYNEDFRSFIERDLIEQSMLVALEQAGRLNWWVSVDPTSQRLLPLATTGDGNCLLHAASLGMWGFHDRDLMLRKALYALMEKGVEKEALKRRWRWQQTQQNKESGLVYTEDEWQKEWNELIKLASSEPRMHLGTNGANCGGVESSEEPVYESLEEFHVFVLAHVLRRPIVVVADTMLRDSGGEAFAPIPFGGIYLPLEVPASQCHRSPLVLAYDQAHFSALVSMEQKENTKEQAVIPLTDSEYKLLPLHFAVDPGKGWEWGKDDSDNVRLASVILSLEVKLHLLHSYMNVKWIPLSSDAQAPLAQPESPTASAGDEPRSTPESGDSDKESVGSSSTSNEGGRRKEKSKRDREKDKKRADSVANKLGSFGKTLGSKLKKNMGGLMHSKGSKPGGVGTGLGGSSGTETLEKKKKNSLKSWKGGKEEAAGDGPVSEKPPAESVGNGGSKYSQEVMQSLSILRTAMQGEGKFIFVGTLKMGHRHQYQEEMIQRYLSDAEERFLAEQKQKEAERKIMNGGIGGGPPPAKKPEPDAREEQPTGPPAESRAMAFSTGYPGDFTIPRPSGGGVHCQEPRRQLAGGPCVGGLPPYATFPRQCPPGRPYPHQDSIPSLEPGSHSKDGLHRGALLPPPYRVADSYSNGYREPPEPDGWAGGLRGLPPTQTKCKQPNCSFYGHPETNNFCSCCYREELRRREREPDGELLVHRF
Summed up: as §1

The target in a further test is PRPF8 (UniProt Q6P2Q9). An outline of the steps: as §1
In the next test the target is T3, PSMD7 (UniProt P51665).
T3 sequence (whole entry): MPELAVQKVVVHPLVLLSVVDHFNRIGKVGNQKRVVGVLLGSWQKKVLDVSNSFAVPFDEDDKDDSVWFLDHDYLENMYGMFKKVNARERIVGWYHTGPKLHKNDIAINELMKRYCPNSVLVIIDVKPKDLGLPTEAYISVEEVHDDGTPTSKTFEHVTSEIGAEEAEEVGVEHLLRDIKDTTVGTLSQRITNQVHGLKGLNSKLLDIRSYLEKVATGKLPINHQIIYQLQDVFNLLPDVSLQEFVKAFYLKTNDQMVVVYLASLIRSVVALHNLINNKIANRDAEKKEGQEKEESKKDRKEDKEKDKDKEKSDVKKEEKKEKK
An outline of the steps: as §1

Another test addresses UCHL1 (UniProt P09936). Summed up:
as §1

A further test deals with T4, UCHL3 (UniProt P15374).
T4 sequence (whole entry): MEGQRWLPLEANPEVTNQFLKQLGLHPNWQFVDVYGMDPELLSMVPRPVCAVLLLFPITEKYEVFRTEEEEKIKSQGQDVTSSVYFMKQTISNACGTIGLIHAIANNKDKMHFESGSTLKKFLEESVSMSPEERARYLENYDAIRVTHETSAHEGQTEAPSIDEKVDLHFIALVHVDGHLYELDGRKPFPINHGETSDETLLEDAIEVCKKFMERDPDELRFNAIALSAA
An outline of the steps:
as §1

The target of a further test is T5, UCHL5 (UniProt Q9Y5K5).
T5 sequence (whole entry): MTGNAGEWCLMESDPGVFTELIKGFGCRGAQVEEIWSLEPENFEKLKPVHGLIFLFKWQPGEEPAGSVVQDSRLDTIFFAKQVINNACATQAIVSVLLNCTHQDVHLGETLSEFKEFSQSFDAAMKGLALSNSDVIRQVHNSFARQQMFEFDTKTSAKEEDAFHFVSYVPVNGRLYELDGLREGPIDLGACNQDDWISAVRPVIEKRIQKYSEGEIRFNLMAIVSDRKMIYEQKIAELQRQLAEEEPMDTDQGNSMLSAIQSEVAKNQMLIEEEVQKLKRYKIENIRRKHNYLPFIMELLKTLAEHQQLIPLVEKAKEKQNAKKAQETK
An outline of the steps: as §1

For the next test, the target named is USP10 (UniProt Q14694). An outline of the steps:
as §1

A further test deals with T6, USP15 (UniProt Q9Y4E8).
T6 sequence (whole entry): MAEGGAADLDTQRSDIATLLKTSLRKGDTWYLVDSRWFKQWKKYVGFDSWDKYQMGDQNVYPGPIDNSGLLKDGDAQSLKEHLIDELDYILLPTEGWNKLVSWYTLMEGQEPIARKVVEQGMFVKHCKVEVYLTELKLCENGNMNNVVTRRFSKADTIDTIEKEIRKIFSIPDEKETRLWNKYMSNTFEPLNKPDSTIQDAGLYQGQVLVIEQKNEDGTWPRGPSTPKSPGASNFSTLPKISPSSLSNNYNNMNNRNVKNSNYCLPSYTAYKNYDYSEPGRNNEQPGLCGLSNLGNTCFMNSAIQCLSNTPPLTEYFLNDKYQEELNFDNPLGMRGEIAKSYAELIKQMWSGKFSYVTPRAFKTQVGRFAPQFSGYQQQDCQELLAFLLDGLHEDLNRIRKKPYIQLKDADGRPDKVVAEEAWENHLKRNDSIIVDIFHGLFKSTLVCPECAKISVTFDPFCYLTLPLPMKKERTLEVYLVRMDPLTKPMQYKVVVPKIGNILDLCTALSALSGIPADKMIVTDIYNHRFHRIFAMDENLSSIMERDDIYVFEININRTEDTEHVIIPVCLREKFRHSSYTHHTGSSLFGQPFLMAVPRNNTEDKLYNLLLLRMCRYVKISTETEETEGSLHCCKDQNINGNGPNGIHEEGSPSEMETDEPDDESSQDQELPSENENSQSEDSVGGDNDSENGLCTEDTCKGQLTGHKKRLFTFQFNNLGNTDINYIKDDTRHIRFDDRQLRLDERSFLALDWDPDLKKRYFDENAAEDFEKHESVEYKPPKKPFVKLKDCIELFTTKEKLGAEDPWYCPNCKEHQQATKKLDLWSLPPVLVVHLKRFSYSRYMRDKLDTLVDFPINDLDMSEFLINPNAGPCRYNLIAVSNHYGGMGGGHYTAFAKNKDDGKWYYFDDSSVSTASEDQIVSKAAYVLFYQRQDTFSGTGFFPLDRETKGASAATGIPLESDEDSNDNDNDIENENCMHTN
An outline of the steps:
as §1

In another test the target is USP16 (UniProt Q9Y5T5). An outline of the steps: as §1
Sequence of USP16 (Q9Y5T5 whole entry, looked up): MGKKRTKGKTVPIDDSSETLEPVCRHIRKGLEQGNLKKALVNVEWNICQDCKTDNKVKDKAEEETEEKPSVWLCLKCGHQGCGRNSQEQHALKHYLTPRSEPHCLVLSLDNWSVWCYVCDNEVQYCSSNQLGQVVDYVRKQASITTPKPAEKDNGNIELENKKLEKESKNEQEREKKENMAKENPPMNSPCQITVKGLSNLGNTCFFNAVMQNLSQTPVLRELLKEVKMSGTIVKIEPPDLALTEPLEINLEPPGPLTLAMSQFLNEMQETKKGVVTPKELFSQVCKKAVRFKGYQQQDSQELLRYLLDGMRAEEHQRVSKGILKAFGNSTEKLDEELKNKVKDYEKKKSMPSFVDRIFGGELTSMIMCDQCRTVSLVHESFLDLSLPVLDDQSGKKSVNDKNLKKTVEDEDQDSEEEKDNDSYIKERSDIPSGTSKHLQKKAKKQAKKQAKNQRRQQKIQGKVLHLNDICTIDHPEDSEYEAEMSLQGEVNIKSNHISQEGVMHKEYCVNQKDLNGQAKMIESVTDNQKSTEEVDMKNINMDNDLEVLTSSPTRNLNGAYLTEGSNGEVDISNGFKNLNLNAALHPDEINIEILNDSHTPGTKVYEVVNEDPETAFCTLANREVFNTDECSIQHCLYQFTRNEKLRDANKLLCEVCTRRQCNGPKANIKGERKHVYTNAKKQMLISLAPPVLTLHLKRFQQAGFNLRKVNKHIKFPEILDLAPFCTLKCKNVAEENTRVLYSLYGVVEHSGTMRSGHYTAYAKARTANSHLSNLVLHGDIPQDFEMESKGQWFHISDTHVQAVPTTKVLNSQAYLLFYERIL

Sequence of USP10 (Q14694 whole entry): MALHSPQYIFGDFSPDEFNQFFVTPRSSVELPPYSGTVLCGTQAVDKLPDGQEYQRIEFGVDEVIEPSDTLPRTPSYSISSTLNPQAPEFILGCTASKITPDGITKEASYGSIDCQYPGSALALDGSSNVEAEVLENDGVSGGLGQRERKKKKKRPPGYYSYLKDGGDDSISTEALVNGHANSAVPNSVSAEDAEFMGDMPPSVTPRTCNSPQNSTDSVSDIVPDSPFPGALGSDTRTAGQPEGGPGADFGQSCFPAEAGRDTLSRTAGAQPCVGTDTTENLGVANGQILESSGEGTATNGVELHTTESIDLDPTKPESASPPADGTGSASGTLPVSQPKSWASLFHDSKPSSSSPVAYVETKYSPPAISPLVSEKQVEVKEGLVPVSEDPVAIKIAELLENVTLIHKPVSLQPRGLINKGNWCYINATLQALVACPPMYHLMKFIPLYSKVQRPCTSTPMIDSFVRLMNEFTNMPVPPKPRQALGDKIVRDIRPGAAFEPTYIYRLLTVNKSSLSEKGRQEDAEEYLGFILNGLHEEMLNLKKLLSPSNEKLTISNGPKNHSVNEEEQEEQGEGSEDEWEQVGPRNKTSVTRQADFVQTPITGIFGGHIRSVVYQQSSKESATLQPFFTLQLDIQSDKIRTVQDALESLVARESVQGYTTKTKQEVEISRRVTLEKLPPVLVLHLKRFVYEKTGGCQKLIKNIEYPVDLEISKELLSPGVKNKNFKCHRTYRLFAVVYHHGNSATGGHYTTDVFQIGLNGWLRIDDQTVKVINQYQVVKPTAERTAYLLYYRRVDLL
Sequence of UCHL1 (P09936 whole entry, looked up): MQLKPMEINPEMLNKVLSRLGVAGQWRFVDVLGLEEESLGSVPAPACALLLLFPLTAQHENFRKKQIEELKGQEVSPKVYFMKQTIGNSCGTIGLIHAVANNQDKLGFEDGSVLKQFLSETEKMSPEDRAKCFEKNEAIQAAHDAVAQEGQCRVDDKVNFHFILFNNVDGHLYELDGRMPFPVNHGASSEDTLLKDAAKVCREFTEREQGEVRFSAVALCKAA

With `O=C(CCl)N1CCOC2(CCC2)CC1`, the “log2 ratio of Biotin-Ahx-Ub-VS probe labelling” value was -0.0124 with OTUD6B; -0.961 with OTUD7B; -0.071 with PRPF8; -0.283 with PSMD7; -1.35 (active) with UCHL1; 0.146 with UCHL3. Also, the “log2 ratio of Biotin-Ahx-Ub-VS probe labelling” value was -0.0451 with UCHL5, -0.118 with USP10, -0.447 with USP15 and 0.117 with USP16.
